# In PubChem BioAssay (NCATS):
# Results filed as inconclusive are left out. Calls of active or inactive are those of the source. The call rests on the fitted dose curve; in most records, active means well fitted cell-killing curve with a large enough effect; inconclusive means small, poorly fitted or top-dose-only effect, or effect the other way; inactive means no such curve, though single readings can be large or run the other way.
# Test: Quantitative High-Throughput drug screen in 47 multiple myeloma cell lines against the NCATS MIPE library collection: OPM2_DSMZ cell viability assay (AID 1919872); further: nearly all actives have a fitted effect of over 30% in size
# Details: OPM2 myeloma viability, CellTiter-Glo ATP luminescence, 48 h; series mostly up to 45.8 µM; viability (% of DMSO): at the top concentration
# Description: PI: Beverly A. Mock Ph.D.
# Laboratory of Cancer Biology and Genetics,
# Center for Cancer Research, National Cancer Institute,
# National Institute of Health, Bethesda, Maryland
# Drug resistance and disease progression are common in multiple myeloma (MM) patients, underscoring the need for new therapeutic combinations. […] We hypothesized that effective combinations would reduce MYC expression and enhance p16 activity. […] These preclinical data identify potentially useful drug combinations for evaluation in drug-resistant MM and reveal potential mechanisms of combined drug sensitivity.
# Described herein is the primary MIPE qHTS used to cherrypick compounds. Validated compounds were then further tested for potential synergistic activiy.
# [1] Peat TJ, Gaikwad SM, Dubois W, Gyabaah-Kessie N, Zhang S, Gorjifard S, Phyo Z, Andres M, Hughitt VK, Simpson RM, Miller MA, Girvin AT, Taylor A, Williams D, D'Antonio N, Zhang Y, Rajagopalan A, Flietner E, Wilson K, Zhang X, Shinn P, Klumpp-Thomas C, McKnight C, Itkin Z, Chen L, Kazandijian D, Zhang J, Michalowski AM, Simmons JK, Keats J, Thomas CJ, Mock BA. Drug combinations identified by high-throughput screening promote cell cycle transition and upregulate Smad pathways in myeloma. Cancer Lett. 2023 Aug 1;568:216284. doi: 10.1016/j.canlet.2023.216284. Epub 2023 Jun 24. PMID: 37356470; PMCID: PMC10408729.
# SEQUENCE No. (e.g., 1, 2, 3, etc.); […] (e.g., Cells, Incubation, Reagent, etc.); VALUE and DESCRIPTION.
# 1; Cells; 5 uL; white, solid bottom 1536-well Greiner assay plate.
# 2; Compounds; 23 nL; Kalypsis pin tool (Wako USA) equipped with a 1536-well pin head to transfer to the assay plates.
# 3; Incubation; 48 hours; 37C incubation.
# 4; Reagent;5uL; CellTiter Glo (Promega).
# 5; Detector; 425V; Luminescence; Viewlux PerkinElmer.
# NOTES (numbers refer to Sequence numbers above)
# 1. The cell-based screening methods employed in this study were like those previously published. Briefly, the corresponding myeloma cell lines were screened in 1,536-well plates with 500 cells, 5-uL per well for inhibition of cell viability (assessed by measuring ATP levels with CellTiterGlo).
# 2. NCATS MIPE 4.0 library of approved and investigational drugs were added using the Kalypsis pin tool. Wells treated with DMSO only for 100% viability and media only wells for 0% viability were used as controls.
# 3. The assay plates were covered and incubated for 48 hours in a 37C, 5% CO2 incubator with controlled humidity.
# 4. After 48 hours, CellTilter-GloTM luminescent substrate mix (Promega) reagent was added to the assay plate and plates we incubated for 5 min at room temperature.
# 5. Signal was measured as median relative luminescence units on a ViewLux (PerkinElmer) multiplate reader.
# [1] Heske CM, Davis MI, Baumgart JT, Wilson K, Gormally MV, Chen L, Zhang X, Ceribelli M, Duveau DY, Guha R, Ferrer M, Arnaldez FI, Ji J, Tran HL, Zhang Y, Mendoza A, Helman LJ, Thomas CJ. Matrix Screen Identifies Synergistic Combination of PARP Inhibitors and Nicotinamide Phosphoribosyltransferase (NAMPT) Inhibitors in Ewing Sarcoma. Clin Cancer Res. 2017 Dec 1;23(23):7301-7311. doi: 10.1158/1078-0432.CCR-17-1121. Epub 2017 Sep 12. PMID: 28899971; PMCID: PMC6636827.
# Potency means the concentration at half of the fitted maximal effect.
SMILES,viability (% of DMSO),Potency
O=C(N[C@H](CO)[C@H](O)c1ccc([N+](=O)[O-])cc1)C(Cl)Cl,99.5% (inactive),
CS(=O)(=O)c1ccc([C@@H](O)[C@@H](CO)NC(=O)C(Cl)Cl)cc1,101% (inactive),
Cn1nnc2c(C(N)=O)ncn2c1=O,122% (inactive),
CC(C)Cn1cnc2c(N)nc3ccccc3c21,96.5% (inactive),
Cc1noc(NS(=O)(=O)c2ccc(N)cc2)c1C,108% (inactive),
CCN[C@H]1C[C@H](C)S(=O)(=O)c2sc(S(N)(=O)=O)cc21,105% (inactive),
CC1=NN(c2ccccc2)C(=O)C1,124% (inactive),
NC(=O)c1ccc2[nH]ccc2c1,93.1% (inactive),
CN1CCN(c2c(F)cc3c(=O)c(C(=O)O)cn(CCF)c3c2F)CC1,98.5% (inactive),
COc1cnc(NS(=O)(=O)c2ccc(N)cc2)nc1,95.7% (inactive),
COc1cc2nc(N3CCCN(C)CC3)nc(NC3CCN(Cc4ccccc4)CC3)c2cc1OC,,7.43 µM (active)
O=S(=O)(O)CCS,109% (inactive),
CCn1cc(C(=O)O)c(=O)c2cc(F)c(N3CCN(C)CC3)cc21,97.9% (inactive),
C[C@@H]1CN(c2c(F)c(N)c3c(=O)c(C(=O)O)cn(C4CC4)c3c2F)C[C@H](C)N1,98.6% [at 23.2 µM] (inactive),
Cc1ccnc2c1NC(=O)c1cccnc1N2C1CC1,93.9% (inactive),
CC1=CC(=O)c2ccccc2C1=O,,20.9 µM (active)
CCCCCCNC(=O)n1cc(F)c(=O)[nH]c1=O,97% (inactive),
CC(=O)[C@H]1CC[C@H]2[C@@H]3CC=C4C[C@@H](O)CC[C@]4(C)[C@H]3CC[C@]12C,96.6% (inactive),
O=S(=O)(c1cccc2cnccc12)N1CCCNCC1,105% (inactive),
S=P(N1CC1)(N1CC1)N1CC1,114% (inactive),

SMILES,viability (% of DMSO),Potency
CCn1cc(C(=O)O)c(=O)c2cc(F)c(N3CCNCC3)nc21,107% (inactive),
CCc1cc(C(N)=S)ccn1,110% (inactive),
Cc1ccc(S(=O)(=O)N[C@@H](Cc2ccccc2)C(=O)CCl)cc1,,18.7 µM (active)
Nc1nc(N)nc(-c2cc(Cl)ccc2Cl)n1,117% (inactive),
CN(CCOc1ccc(CC2SC(=O)NC2=O)cc1)c1ccccn1 (stereo not given),104% (inactive),
CC(C)(C)NC(=O)[C@H]1CC[C@H]2[C@@H]3CC[C@H]4NC(=O)C=C[C@]4(C)[C@H]3CC[C@]12C,104% (inactive),
CN(C)c1ccc(C(=C2C=CC(=[N+](C)C)C=C2)c2ccc(N(C)C)cc2)cc1,,0.166 µM (active)
CC[C@H](NC(C)C)[C@H](O)c1ccc(O)c2[nH]c(=O)ccc12,107% (inactive),
CCN(CC)CC#CCOC(=O)C(O)(c1ccccc1)C1CCCCC1 (stereo not given),116% (inactive),
CN(C)CCc1c[nH]c2ccc(C[C@H]3COC(=O)N3)cc12,94% (inactive),
COC(=O)Nc1nc2ccc(Sc3ccccc3)cc2[nH]1,,3.32 µM (active)
CC(C)C1CCC(C(=O)N[C@H](Cc2ccccc2)C(=O)O)CC1 (stereo not given in full),,0.0093 µM (active)
N[C@@H](C(=O)N[C@@H]1C(=O)N2C(C(=O)O)=C(Cl)CS[C@H]12)c1ccccc1,113% (inactive),
CN1CCN(c2c(F)cc3c(=O)c(C(=O)O)cn4c3c2OCN4C)CC1,106% (inactive),
Cc1ncc([N+](=O)[O-])n1CCO,109% (inactive),
CC(C)(C)C(=O)OCOP(=O)(COCCn1cnc2c(N)ncnc21)OCOC(=O)C(C)(C)C,,23.5 µM (active)
Oc1c(Cl)cc(Cl)c2cccnc12,,26.4 µM (active)
COc1ccc(-c2ccc3cc(C(=O)O)ccc3c2)cc1C12CC3CC(CC(C3)C1)C2,94.7% (inactive),
COc1nc(N)nc2c1ncn2[C@@H]1O[C@H](CO)[C@@H](O)[C@@H]1O,,0.469 µM (active)
NCCCC(O)(P(=O)(O)O)P(=O)(O)O,113% (inactive),
